Assay [1] can be described thus: qHTS assay to identify small molecule antagonists of the thyroid receptor (TR) signaling pathway (AID 743065). Further: nearly all actives have a fitted effect of over 55% in size. Further: potency means the concentration at half of the fitted maximal effect. Put shortly:
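Antagonism measured as loss of luciferase signal in GH3 cells stably carrying a TRE-luciferase reporter, co-treated with compound and T3 (1 nM final) for 23.5 h at 37 C. Viability was read in the same well by CellTiter-Fluor.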
(In qHTS, concentration-response curves come from the screen itself.)

Assay [2] concerns thyroid hormone receptor (rat, GH3 cells). Kind of assay: qHTS assay to identify small molecule agonists of the thyroid receptor (TR) signaling pathway (AID 743066; calls by dose curve).
Assay [3] concerns the target Estrogen receptor (Homo sapiens) (UniProt P03372). The assay is described as follows: qHTS assay to identify small molecule agonists of the estrogen receptor alpha (ER-alpha) signaling pathway (AID 743075; calls by dose curve).
A further assay has as its target Aromatase (Homo sapiens) (UniProt P11511). The assay is described as follows: qHTS assay to identify aromatase inhibitors (AID 743083). Further: nearly all actives have a fitted effect of over 55% in size. Further: potency means the concentration at half of the fitted maximal effect.
Assay [4] deals with Estrogen receptor (Homo sapiens) (UniProt P03372). The assay is described as follows: qHTS assay to identify small molecule antagonists of the estrogen receptor alpha (ER-alpha) signaling pathway (AID 743069; active means well fitted curve in the direction sought with a large enough effect in the signal ratio in the repeat runs, not every such curve was filed as active; inconclusive means weak or mixed curves, or effect the other way; inactive means no such curve, though single readings can be large or run the other way; the % refers to the signal ratio; further: potency means the concentration at half of the fitted maximal effect). Summed up:
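Compound effects are measured against 17beta-estradiol stimulation in HEK293 cells with a UAS-controlled beta-lactamase reporter for ER-alpha. Exposure lasts 18 hr at 37C; LiveBLAzer B/G FRET substrate follows for 2 hr at room temperature.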

Assay [5] in a line: qHTS assay to identify small molecule antagonists of the estrogen receptor alpha (ER-alpha) signaling pathway using the BG1 cell line - cell viability counter screen (AID 743081).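 Further: compound given together with 17beta-estradiol as the ER stimulus; nearly all actives have a fitted effect of over 45% in size.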 Further: potency means the concentration at half of the fitted maximal effect.
Assay [6] is described as follows: qHTS assay to identify aromatase inhibitors - cell viability counter screen (AID 743084).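 Further: cells stimulated with testosterone during compound exposure; nearly all actives have a fitted effect of over 55% in size.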 Further: potency means the concentration at half of the fitted maximal effect.
The nature of assay [7]: qHTS assay to identify small molecule antagonists of the estrogen receptor alpha (ER-alpha) signaling pathway - cell viability counter screen (AID 743074; calls by dose curve;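 further: HEK293 cells carrying ER-alpha-UAS-bla reporter stimulated with 17beta-estradiol; nearly all actives have a fitted effect of over 45% in size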; further: potency means the concentration at half of the fitted maximal effect).
Assay [8] in a line: qHTS assay to identify small molecule antagonists of the estrogen receptor alpha (ER-alpha) signaling pathway using the BG1 cell line (AID 743080; calls by dose curve;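 further: BG1 cells stimulated with 17beta-estradiol alongside compound; nearly all actives have a fitted effect of over 25% in size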; further: potency means the concentration at half of the fitted maximal effect). Put shortly: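 Endogenous full-length ER-alpha in BG1-Luc-4E2 cells drives a stably integrated 4×ERE luciferase gene; compounds were tested against 17beta-estradiol over 21.5 h, with luminescence and multiplexed viability fluorescence recorded.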

Assay [9] deals with Estrogen receptor (Homo sapiens) (UniProt P03372). Kind of assay: qHTS assay to identify small molecule agonists of the estrogen receptor alpha (ER-alpha) signaling pathway using the BG1 cell line (AID 743079). Further: nearly all actives have a fitted effect of over 20% in size. Further: potency means the concentration at half of the fitted maximal effect. As to conditions: BG1Luc4E2 cells, ERE-luciferase agonist, 22 h; activation: at 70.3 µM (top of the series).

Where a structure was tested more than once in an assay, its records may differ in their call. The source made the active and inactive calls. Unless noted, the call rests on the fitted dose curve; in most records, active means well fitted curve in the direction sought with a large enough effect in the repeat runs; inconclusive means weak or mixed curves; inactive means no such curve, though single readings can be large; an effect the other way counts as inactive or inconclusive.

Sequence of Estrogen receptor (Homo sapiens) (P03372 whole entry, looked up): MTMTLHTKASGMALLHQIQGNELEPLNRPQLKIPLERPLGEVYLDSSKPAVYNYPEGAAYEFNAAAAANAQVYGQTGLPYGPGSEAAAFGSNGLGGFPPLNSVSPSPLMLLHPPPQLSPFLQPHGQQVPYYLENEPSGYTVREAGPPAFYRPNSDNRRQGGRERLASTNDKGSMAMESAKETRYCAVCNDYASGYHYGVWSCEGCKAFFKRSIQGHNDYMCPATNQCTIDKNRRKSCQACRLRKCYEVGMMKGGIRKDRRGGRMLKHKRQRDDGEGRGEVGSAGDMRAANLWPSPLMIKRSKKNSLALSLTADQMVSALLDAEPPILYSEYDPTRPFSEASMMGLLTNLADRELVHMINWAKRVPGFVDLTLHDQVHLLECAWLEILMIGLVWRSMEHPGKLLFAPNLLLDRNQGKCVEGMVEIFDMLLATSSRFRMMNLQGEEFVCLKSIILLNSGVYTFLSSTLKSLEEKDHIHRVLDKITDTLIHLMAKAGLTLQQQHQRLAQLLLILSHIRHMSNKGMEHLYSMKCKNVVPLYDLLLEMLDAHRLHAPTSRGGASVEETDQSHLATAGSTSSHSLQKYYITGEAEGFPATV
Sequence of Aromatase (Homo sapiens) (P11511 whole entry, looked up): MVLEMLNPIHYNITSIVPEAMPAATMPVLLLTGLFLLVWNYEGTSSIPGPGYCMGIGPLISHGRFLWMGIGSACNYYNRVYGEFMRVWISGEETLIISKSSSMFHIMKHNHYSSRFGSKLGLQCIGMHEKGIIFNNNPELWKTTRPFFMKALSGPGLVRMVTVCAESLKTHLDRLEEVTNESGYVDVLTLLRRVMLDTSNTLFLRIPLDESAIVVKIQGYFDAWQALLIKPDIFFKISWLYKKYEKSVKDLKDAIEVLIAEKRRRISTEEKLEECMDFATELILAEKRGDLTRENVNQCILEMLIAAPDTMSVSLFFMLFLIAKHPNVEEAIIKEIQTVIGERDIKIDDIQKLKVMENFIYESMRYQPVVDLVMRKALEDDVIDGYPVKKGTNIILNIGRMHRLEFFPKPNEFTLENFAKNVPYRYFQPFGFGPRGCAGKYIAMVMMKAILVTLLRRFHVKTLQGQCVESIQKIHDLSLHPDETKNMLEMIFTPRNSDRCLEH

In the case of `COc1ccccc1NC(=O)c1cc2ccccc2cc1O`, the Potency was 17.2 µM (active) in [1] and 24.3 µM (active) with Aromatase (Homo sapiens). For the same compound, the compound was called inactive in [2]. For the same compound, the Potency entry in [3] is “inactive”.

In the case of `O=[N+]([O-])c1cc(C2CCCCC2)c(O)c([N+](=O)[O-])c1`, the Potency in assay [1] was 3.85 µM (active); in [4], 6.15 µM [inconclusive] (active); in [5], 6.09 µM (active); with Aromatase (Homo sapiens) it was 17.2 µM (active); in assay [6] it was 17.2 µM (active). For the same compound, the Potency entry in assay [3] is “inactive”.

Consider `CC(=O)NC1(c2cccc(F)c2)CCN(CC[C@@]2(c3ccc(Cl)c(Cl)c3)CN(c3ccccc3)C(=O)CO2)CC1`, for which the Potency in assay [1] was 10.9 µM (active); in assay [7] it was 39 µM (active); in assay [8] it was 54.6 µM (active); in [6], 48.7 µM (active). In addition, the Potency entry in assay [3] was “inactive”.

Regarding `CCCCC(CC)COP(=O)(O)O` (configuration not stated), in assay [2], the call was inactive. In addition, the Potency in [4] was 39.6 µM [inconclusive] (active). The Potency entry (in assay [7]; in [3]; in [9]; in assay [8]; in assay [5]; with Aromatase (Homo sapiens)) was “inactive” in each case. Moreover, in [6], the Potency entry is “inactive”.

In the case of `O=C(O)CCc1nc(-c2ccccc2)c(-c2ccccc2)o1`, the compound was called inactive in assay [2]. The Potency entry (in [4]; in assay [7]; in assay [3]; in assay [5]; in the assay with Aromatase (Homo sapiens); in assay [6]) was “inactive” throughout.

With `OCCN1CCN(CCCN2c3ccccc3Sc3ccc(Cl)cc32)CC1`, the Potency in assay [1] is 5.07 µM (active). The Potency result in [4], in assay [7], in [3], in [9], in assay [8] and in assay [5] was “inactive” in each case. For the same compound, in the assay with Aromatase (Homo sapiens), the Potency entry was “inactive”.

Regarding `Cc1ccc2c(Br)cc(Br)c(O)c2n1`, the Potency in assay [1] is 18.8 µM (active). Besides, the Potency result in assay [7] and in [5] was “inactive” in each case.

For `Cc1c(C)c2c(c(C)c1OC(=O)CCC(=O)OCCO)CC[C@@](C)(CCC[C@H](C)CCC[C@H](C)CCCC(C)C)O2`, the Potency in assay [1] was 23.7 µM (active); in [4] it was 9.52 µM [inconclusive] (active). Besides, the Potency result in assay [3], in assay [9] and in assay [5] was “inactive” throughout.

Turning to `COC(=O)C1=C(C)NC(C)=C(C(=O)O[C@@H]2CCCN(Cc3ccccc3)C2)[C@@H]1c1cccc([N+](=O)[O-])c1`, the Potency was 11.9 µM (active) in [1], 26.8 µM [inhibitor] (active) in assay [4] and 29.8 µM (active) in the assay with Aromatase (Homo sapiens). Besides, the Potency entry in [7], in assay [3], in assay [9], in assay [8] and in assay [6] was “inactive” each time.

For `CN(C)CCC=C1c2ccccc2C=Cc2ccccc21`, the Potency in assay [1] is 26.6 µM (active). For the same compound, the Potency entry (in assay [7]; in assay [3]; in [9]; in assay [8]; in assay [5]; with Aromatase (Homo sapiens)) was “inactive” each time. Further, in [6], the Potency result was “inactive”.

`O=C(CCCN1CC=C(n2c(=O)[nH]c3ccccc32)CC1)c1ccc(F)cc1`: the compound was called inactive in assay [2]. Further, the Potency entry in assay [4], in assay [7], in assay [3], in assay [9], in assay [8] and in assay [5] was “inactive” throughout. Also, the Potency entry (with Aromatase (Homo sapiens); in [6]) was “inactive” each time.

On to `CN(C)CCN1C(=O)c2ccccc2N(C)c2ccccc21`, for which the call in [2] was inactive. The Potency result in assay [4], in assay [7], in [3], in assay [9], in assay [8] and in assay [5] was “inactive” in each case. Moreover, the Potency result (with Aromatase (Homo sapiens); in assay [6]) was “inactive” throughout.

As to `C[C@@H]1CN(CCCn2c3ccccc3c3ccccc32)C[C@H](C)N1`, in assay [1], the Potency is 8.41 µM (active). Also, the Potency entry in assay [5] and in assay [6] was “inactive” each time.

Consider `CN1C(=O)c2ccccc2C1=O`, for which the Potency result (in [1]; with Aromatase (Homo sapiens); in [6]) was “inactive” each time. For the same compound, the compound was called inactive in [2].

With `CC(C)Nc1cccnc1N1CCN(C(=O)c2cc3cc(NS(C)(=O)=O)ccc3[nH]2)CC1`, the result in assay [2] was inactive. Also, the Potency result in assay [4], in assay [7], in assay [3], in assay [9], in [8] and in assay [5] was “inactive” each time. Besides, the Potency entry (with Aromatase (Homo sapiens); in assay [6]) was “inactive” each time.

Consider `CN1CCCC(CC2c3ccccc3Sc3ccccc32)C1` (configuration not stated), for which the Potency in assay [1] is 7.17 µM (active). Moreover, the Potency entry (in assay [4]; in assay [7]; in assay [3]; in [9]; in assay [5]; with Aromatase (Homo sapiens)) was “inactive” throughout. The Potency result in assay [6] was “inactive”.

As to `CCC(C)COC(=O)CC(C)C` (configuration not stated), the outcome in [2] was inactive. Besides, the Potency result in assay [4], in assay [7], in assay [3], in assay [9], in assay [8] and in assay [5] was “inactive” each time. The Potency result (in the assay with Aromatase (Homo sapiens); in assay [6]) was “inactive” throughout.

Turning to `CN1CCCC(n2nc(Cc3ccc(Cl)cc3)c3ccccc3c2=O)CC1` (configuration not stated), the Potency in assay [1] was 21.1 µM (active). Moreover, the Potency entry (in assay [4]; in assay [7]; in assay [3]; in [9]; with Aromatase (Homo sapiens); in assay [6]) was “inactive” each time.

Turning to `O=C1c2ccccc2C(=O)N1CCc1noc(-c2ccc(CN3CCCCCC3)s2)n1`, the call in assay [2] was inactive. For the same compound, the Potency entry in assay [4], in assay [3], in [5] and in assay [6] was “inactive” throughout.

For the compound `O=[N+]([O-])c1ccc(O/N=C/c2cc(Br)c(O)c(Br)c2)c([N+](=O)[O-])c1`, the Potency in assay [1] is 9.64 µM (active). Moreover, in [2], the result was inactive. In addition, the Potency result (with Aromatase (Homo sapiens); in [6]) was “inactive” each time.

Regarding `O=C1c2ccccc2C(=O)c2c(O)c(O)cc(O)c21`, the compound was called inactive in [2]. For the same compound, the Potency entry (in assay [4]; in assay [7]; in assay [3]; with Aromatase (Homo sapiens)) was “inactive” throughout. Further, the Potency in assay [6] was 27.3 µM (active).

In the case of `CN1CCCN=C1COC(=O)C(O)(c1ccccc1)C1CCCCC1` (configuration not stated), the compound was classed as inactive in assay [2]. Further, the Potency entry (in [4]; in [3]; in [9]; in assay [8]; in assay [5]; in the assay with Aromatase (Homo sapiens)) was “inactive” in each case. In assay [6], the Potency entry is “inactive”.

Consider `C=Cc1ccc(S(=O)(=O)O)cc1`, for which the call in assay [2] was inactive. In addition, the Potency result (in [4]; in assay [7]; in assay [3]; in assay [5]; with Aromatase (Homo sapiens); in assay [6]) was “inactive” in each case. In [9], the Potency was 23.7 µM (active) and inactive.
